Data: PubChem BioAssay (NCATS)
Results filed as inconclusive are left out. Activity calls are given as the source filed them. Unless noted, calls follow the shape of the dose curve; as a rule, active = well fitted curve in the direction sought with a large enough effect; inconclusive = small, poorly fitted or top-dose-only effect, or another doubt; inactive = no such curve, though single readings can be large; an effect the other way counts as inactive or inconclusive.

How the values were obtained:
[1] = target: Lysosomal acid glucosylceramidase (Homo sapiens) (UniProt P04062); experiment: Glucocerebrosidase-p2 (AID 348; in the data active = potency below about 10 µM; also: potency is read from the fitted curve at half-maximal effect); settings: purified GBA, blue fluorogenic substrate, 40 min
Lysosomal acid glucosylceramidase (Homo sapiens), sequence (P04062 whole entry, looked up): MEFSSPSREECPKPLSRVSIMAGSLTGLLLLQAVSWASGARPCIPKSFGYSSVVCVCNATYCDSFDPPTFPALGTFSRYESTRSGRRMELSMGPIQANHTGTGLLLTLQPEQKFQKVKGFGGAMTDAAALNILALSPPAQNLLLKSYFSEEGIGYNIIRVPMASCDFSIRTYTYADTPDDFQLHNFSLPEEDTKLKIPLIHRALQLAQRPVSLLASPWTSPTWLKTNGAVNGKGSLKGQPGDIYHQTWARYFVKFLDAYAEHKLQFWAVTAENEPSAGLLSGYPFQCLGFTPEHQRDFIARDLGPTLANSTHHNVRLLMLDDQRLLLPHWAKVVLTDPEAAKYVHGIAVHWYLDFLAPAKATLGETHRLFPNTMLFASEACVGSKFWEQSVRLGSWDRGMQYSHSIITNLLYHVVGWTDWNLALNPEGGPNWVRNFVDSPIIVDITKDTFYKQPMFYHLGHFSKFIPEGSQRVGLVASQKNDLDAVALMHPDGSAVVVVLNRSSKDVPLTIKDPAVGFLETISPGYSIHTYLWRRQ
In short: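 Normal human glucocerebrosidase (0.2 nM) with blue fluorogenic substrate (80 uM final) in citrate/phosphate pH 5.9 with 10mM sodium taurocholate, 0.01% tween-20; 40 min RT, NaOH/glycine stop; fluorescence Ex 365/Em 440; AC50 from a titration from 0.6 nM upwards.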

[2] = AP1 Signaling Pathway (AID 357; active = well fitted curve in either direction with a large enough effect, not every such curve was filed as active; also: % is scaled to controls: 0 for no effect and ±100 for the full control effect); settings: ME-180 AP-1-bla reporter, EGF-induced, beta-lactamase ratio, 5 h; at 7.69 µM (top of the series) unless noted
In short: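 ME-180 cells with beta-lactamase reporter under AP-1 response element, stimulated with EC50 EGF; compounds tested in titration series, 5 h at 37 °C. CCF4 substrate added 2.5 h at room temperature; 460/530 nm emission ratio gave %activity and AC50.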

[3] = target: Cytochrome P450 1A2 (Homo sapiens) (UniProt P05177); experiment: p450-cyp1a2 (AID 410; calls by dose curve; also: potency is read from the fitted curve at half-maximal effect); settings: recombinant CYP1A2, luciferin-ME demethylation, luminescence; series mostly up to 57 µM
Cytochrome P450 1A2 (Homo sapiens), sequence (P05177 whole entry, looked up): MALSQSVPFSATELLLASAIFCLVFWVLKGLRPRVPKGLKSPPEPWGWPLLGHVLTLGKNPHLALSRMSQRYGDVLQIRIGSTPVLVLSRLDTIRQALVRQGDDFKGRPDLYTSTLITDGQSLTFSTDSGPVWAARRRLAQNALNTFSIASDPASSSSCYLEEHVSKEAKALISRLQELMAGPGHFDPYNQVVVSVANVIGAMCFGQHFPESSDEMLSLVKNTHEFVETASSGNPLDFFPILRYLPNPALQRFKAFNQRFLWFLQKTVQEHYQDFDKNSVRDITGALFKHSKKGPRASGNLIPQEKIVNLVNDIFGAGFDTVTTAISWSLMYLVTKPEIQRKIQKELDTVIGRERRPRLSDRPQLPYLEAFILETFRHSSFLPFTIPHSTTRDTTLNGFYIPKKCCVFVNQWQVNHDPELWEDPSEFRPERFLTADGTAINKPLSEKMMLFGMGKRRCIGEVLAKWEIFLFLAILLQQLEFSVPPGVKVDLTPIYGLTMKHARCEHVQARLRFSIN
In short: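 Read-out is luminescence from luciferin produced by CYP1A2 demethylation of Luciferin-ME (100uM, at Km). Detection reagent stopped the 60 min NADPH-dependent reaction; signals were normalized to 57 uM furafylline.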

[4] = NFAT Signaling Pathway (AID 444; active = well fitted curve in either direction with a large enough effect, not every such curve was filed as active;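 also: carbachol stimulus at about its EC50 of 1 µM final; % is scaled to controls: 0 for no effect and ±100 for the full control effect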); settings: Jurkat NFAT-bla M1, carbachol, beta-lactamase ratio, 5 h; at 7.69 µM (top of the series) unless noted
In short: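 Jurkat cells carrying an NFAT-driven β-lactamase reporter and co-transfected muscarinic M1 receptor were treated with compound plus carbachol (1 uM final, an EC50 level) for 5 h at 37 °C. CCF4 loading followed for 1 h at RT; 460/530 nm ratio gave %activity.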

[5] = target: Glucocorticoid receptor (Homo sapiens) (UniProt P04150); experiment: GR-GFP Redistribution (AID 450;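 active = compounds whose dose series gives a full or clear partial fitted curve of increased nuclear translocation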; also: potency is read from the fitted curve at half-maximal effect); settings: U2OS GR-GFP nuclear translocation, laser cytometry, 2 h
Glucocorticoid receptor (Homo sapiens), sequence (P04150 whole entry, looked up, the tested form may be a part): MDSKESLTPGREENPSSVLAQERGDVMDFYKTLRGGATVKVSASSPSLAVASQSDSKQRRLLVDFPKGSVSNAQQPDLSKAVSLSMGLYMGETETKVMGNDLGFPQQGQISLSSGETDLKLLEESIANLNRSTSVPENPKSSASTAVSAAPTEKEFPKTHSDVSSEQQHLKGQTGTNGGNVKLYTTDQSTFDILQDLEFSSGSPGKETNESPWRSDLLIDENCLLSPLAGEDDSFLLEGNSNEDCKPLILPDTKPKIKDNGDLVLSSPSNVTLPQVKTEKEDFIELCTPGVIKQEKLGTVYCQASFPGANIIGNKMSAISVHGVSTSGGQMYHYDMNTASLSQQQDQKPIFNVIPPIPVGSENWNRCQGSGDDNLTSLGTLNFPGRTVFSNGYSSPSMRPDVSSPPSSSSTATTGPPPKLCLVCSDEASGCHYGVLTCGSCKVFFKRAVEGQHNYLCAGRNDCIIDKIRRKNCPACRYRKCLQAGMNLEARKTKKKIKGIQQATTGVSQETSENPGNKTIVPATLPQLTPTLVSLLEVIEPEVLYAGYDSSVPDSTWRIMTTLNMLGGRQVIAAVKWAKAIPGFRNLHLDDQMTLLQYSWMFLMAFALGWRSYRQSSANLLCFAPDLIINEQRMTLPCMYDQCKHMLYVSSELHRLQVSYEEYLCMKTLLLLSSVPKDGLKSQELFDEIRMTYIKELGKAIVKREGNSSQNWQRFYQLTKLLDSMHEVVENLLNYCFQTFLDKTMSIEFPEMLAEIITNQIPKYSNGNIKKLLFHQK

[6] = target: Glucocorticoid receptor (Homo sapiens) (UniProt P04150); experiment: GR-EFC Redistribution (AID 451; calls by dose curve; also: potency is read from the fitted curve at half-maximal effect); settings: CHO-K1 GR-EFC translocation, beta-gal luminescence, 2 h
In short: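 CHO-K1 cells stably expressing nuclear-localized β-gal enzyme acceptor and GR fused C-terminally to the enzyme donor fragment; ligand-driven nuclear translocation restores β-gal by complementation. Compounds titrated up to 46 uM final, 2 h at 37 °C; luminescence read.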

[7] = target: Cytochrome P450 3A4 (Homo sapiens) (UniProt P08684); experiment: qHTS Assay for Activators of Cytochrome P450 3A4 (AID 885); settings: recombinant CYP3A4, Luciferin-PPXE luminescence, 60 min; series mostly up to 57.1 µM; also: nearly all actives have a fitted effect of over 65% in size
Cytochrome P450 3A4 (Homo sapiens), sequence (P08684 whole entry, looked up): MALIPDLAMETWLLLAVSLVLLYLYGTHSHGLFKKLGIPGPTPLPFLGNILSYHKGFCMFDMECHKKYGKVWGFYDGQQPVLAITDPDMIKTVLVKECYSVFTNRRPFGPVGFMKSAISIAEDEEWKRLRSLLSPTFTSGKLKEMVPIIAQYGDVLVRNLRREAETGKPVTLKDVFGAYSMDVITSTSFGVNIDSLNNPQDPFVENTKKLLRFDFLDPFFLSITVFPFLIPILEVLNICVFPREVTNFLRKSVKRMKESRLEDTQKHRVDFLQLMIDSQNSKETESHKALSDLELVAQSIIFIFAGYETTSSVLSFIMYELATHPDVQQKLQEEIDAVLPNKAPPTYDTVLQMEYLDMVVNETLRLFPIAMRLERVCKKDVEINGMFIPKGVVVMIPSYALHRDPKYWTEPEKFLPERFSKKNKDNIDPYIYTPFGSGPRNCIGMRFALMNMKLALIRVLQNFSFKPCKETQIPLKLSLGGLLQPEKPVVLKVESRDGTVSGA
In short: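 Human CYP3A4 dealkylates Luciferin-PPXE to luciferin, which luciferase detection converts to light. Substrate was at its KM (25uM), buffer 200mM KPO4, reaction 60 min at RT.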

[8] = qHTS Assay for Lipid Storage Modulators (AID 1519; calls by dose curve); settings: Drosophila S3 cells, BODIPY lipid droplet/cell ratio, laser cytometry, cells loaded with oleic acid; for activity change, negative = inhibition: at 57.5 µM (top of the series)
In short: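 Cells seeded at 5,000 per well were treated with compounds over a concentration series and loaded with oleic acid (400 uM, as added). Lipid droplet fluorescence (488 nm excitation, 500-530 nm channel) was read by laser-scanning cytometry and normalized to 20 uM Triacsin C.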

[9] = target: Dual specificity protein kinase CLK4 (Homo sapiens) (UniProt Q9HAZ1); experiment: qHTS Assay for Inhibitors of CDC-like Kinase 4 (Kinase-Glo Assay) (AID 1770); settings: recombinant Clk4, Kinase-Glo ATP depletion luminescence; series mostly up to 66.7 µM; also: % is scaled to controls: 0 for no effect and ±100 for the full control effect; nearly all actives have a fitted effect of over 65% in size
Dual specificity protein kinase CLK4 (Homo sapiens), sequence (Q9HAZ1 whole entry, looked up): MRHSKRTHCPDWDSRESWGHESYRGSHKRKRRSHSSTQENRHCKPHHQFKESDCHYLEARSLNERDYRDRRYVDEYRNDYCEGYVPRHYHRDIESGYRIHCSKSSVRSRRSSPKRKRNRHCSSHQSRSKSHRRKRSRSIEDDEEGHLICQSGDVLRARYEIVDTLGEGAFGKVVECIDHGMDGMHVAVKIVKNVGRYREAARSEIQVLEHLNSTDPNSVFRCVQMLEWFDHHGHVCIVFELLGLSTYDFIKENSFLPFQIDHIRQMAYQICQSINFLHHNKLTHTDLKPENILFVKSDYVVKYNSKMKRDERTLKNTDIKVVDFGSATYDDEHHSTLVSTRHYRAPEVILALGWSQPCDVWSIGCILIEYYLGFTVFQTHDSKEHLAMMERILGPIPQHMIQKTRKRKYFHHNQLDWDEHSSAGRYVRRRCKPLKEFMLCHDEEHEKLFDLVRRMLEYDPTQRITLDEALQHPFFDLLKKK
In short: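 Recombinant human Clk4 (25 nM) phosphorylated RS repeat peptide (100 uM) with 1 uM ATP in Tris pH 7.5/MgCl2/EGTA/DTT/Triton buffer for 4.5 h at room temperature. Residual ATP was quantified by Kinase-Glo luciferase luminescence.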

[10] = target: Dual specificity protein kinase CLK4 (Homo sapiens) (UniProt Q9HAZ1); experiment: qHTS Assay for Inhibitors of CDC-like Kinase 4 (ADP-FP Assay) (AID 1795); settings: Transcreener ADP fluorescence polarization; series mostly up to 50 µM; also: % is scaled to controls: 0 for no effect and ±100 for the full control effect; nearly all actives have a fitted effect of over 60% in size
In short: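 Recombinant human Clk4 (6.25 nM) phosphorylated RS repeat peptide (100 uM) with 1 uM ATP in Tris pH 7.5/MgCl2/EGTA/DTT/Triton buffer for one hour. ADP was quantified by Transcreener competitive fluorescence polarization against an ADP calibration curve.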

[11] = Primary qHTS for small molecule stabilizers of the endoplasmic reticulum resident proteome: Secreted ER Calcium Modulated Protein (SERCaMP) assay (AID 1508630); settings: SH-SY5Y GLuc-SERCaMP (Gaussia luciferase released on ER calcium loss) secretion, thapsigargin, luminescence; series mostly up to 38.4 µM; also: % is scaled to controls: 0 for no effect and ±100 for the full control effect
In short: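 The SH-SY5Y reporter protocol was run at 3 concentrations up to 38.3 uM (primary) or 11 concentrations (follow-up): 16 h compound, 100 nM thapsigargin for 4 h, then extracellular luciferase luminescence.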

[12] = Stat Signaling Pathway (AID 446; active = well fitted curve in either direction with a large enough effect, not every such curve was filed as active;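 also: ME-180 cervical cancer cells given 40 pM IL-6 alongside compound; SIE-controlled beta-lactamase reporter measured as 460/530 nm FRET emission ratio; % is scaled to controls: 0 for no effect and ±100 for the full control effect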); settings: ME-180 (cervical carcinoma) SIE beta-lactamase reporter, IL-6 stimulated, 5 h; at 7.69 µM (top of the series) unless noted
In short: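 Normalization used AC90 stimulation (300 pM IL-6) and AC90 inhibition (125 nM pan-JAK inhibitor at 40 pM IL-6). The underlying signal is SIE-driven beta-lactamase in ME-180 cells after 5 h IL-6 exposure with compound.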

[13] = target: Mitogen-activated protein kinase 10 (Mus musculus) (UniProt Q61831); experiment: JNK3 AlphaScreen Assay (AID 530; active = well fitted curve in either direction with a large enough effect, not every such curve was filed as active); settings: JNK3 lysate, c-Jun phosphorylation; series mostly up to 57.1 µM
In short: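 Biotinylated GST-cJun(1-79) served as substrate for JNK3 in HepG2 lysates stimulated with IL-1beta and TNF-alpha. ATP was 10 uM final, pH 7.6. Ser73 phosphorylation was quantified by AlphaScreen (680 nm excitation).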

[14] = target: Dual specificity protein kinase CLK4 (Homo sapiens) (UniProt Q9HAZ1); experiment: qHTS Assay for Inhibitors of CDC-like Kinase 4 (ADP-Glo Assay) (AID 1771); settings: recombinant CLK4, ADP-Glo luminescence; series mostly up to 80 µM; also: % is scaled to controls: 0 for no effect and ±100 for the full control effect; nearly all actives have a fitted effect of over 70% in size
In short: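 In this ADP-Glo format, 1 uM ATP and 100 uM RS peptide served as substrates for 25 nM Clk4 in Mg2+/EGTA/DTT/Triton buffer; reactions ran 1 hr at room temperature before luminescent ADP quantification.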

[15] = target: Ubiquitin carboxyl-terminal hydrolase 1 (Homo sapiens) (UniProt O94782); experiment: Inhibitors of USP1/UAF1: Pilot qHTS (AID 504865); settings: purified USP1/UAF1, Ub-rhodamine cleavage fluorescence; series mostly up to 54.9 µM;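 also: rhodamine fluorescence freed from ubiquitin-rhodamine substrate followed over time; top concentration of the series differs between compounds; % is scaled to controls: 0 for no effect and ±100 for the full control effect; nearly all actives have a fitted effect of over 35% in size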
Ubiquitin carboxyl-terminal hydrolase 1 (Homo sapiens), sequence (O94782 whole entry, looked up): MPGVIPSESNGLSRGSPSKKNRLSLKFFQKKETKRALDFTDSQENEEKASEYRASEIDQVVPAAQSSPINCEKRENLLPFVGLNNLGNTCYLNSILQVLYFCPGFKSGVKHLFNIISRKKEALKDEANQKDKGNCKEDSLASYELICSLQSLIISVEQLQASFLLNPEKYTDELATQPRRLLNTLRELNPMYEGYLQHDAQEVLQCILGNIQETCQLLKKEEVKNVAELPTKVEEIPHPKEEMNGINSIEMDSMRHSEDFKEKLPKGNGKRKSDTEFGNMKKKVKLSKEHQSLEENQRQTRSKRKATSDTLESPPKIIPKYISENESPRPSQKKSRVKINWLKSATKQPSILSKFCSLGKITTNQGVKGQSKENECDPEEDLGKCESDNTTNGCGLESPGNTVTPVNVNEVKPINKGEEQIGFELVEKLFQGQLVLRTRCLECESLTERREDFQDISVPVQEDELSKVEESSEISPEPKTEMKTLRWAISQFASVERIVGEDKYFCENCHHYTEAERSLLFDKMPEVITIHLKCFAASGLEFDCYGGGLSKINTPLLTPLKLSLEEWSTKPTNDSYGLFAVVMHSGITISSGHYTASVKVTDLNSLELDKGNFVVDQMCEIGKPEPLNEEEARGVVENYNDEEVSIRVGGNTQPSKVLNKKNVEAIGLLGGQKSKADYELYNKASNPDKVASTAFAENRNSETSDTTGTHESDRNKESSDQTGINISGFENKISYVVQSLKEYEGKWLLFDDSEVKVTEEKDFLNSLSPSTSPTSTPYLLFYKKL
In short: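 USP1/UAF1 complex (1nM) preincubated with compound 15 min at room temperature, then Ub-Rho substrate (150nM final) added. Fluorescence read kinetically at 480/540 nm, 6 reads every 60 seconds. Buffer: 50mM HEPES pH 7.8, 0.5mM EDTA, 0.1 mg/ml BSA, 1mM TCEP, 0.01% Tween-20.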

[16] = measured here: cell count channel max response
[17] = measured here: lipid channel max response

Structure (SMILES)	Potency [1]	activity change, negative = inhibition [2]	Potency [3]	activity change, negative = inhibition [4]	Potency [5]	Potency [6]	Potency [7]	activity change, negative = inhibition [8]	max response [8, 16] [%]	max response [8, 17] [%]	Potency [9]	Potency [10]	Potency [11]	activity, negative = inhibition [12]	outcome [13]	Potency [14]	Potency [15]
O=c1c(-c2cccs2)nc2cnc(N3CCOCC3)nc2n1-c1ccccc1	> 11.4 µM (inactive)	25.6% (inactive)	5.01 µM (active)	2.23% (inactive)	> 9.22 µM (inactive)	> 46 µM (inactive)	inactive	-15.1% (inactive)	13.7	-6.13	inactive	inactive	inactive				
O=c1cnc2cncnc2n1Cc1ccccc1	> 11.4 µM (inactive)	-12.8% (inactive)	25.1 µM (active)	-13.5% (inactive)	> 9.22 µM (inactive)	> 46 µM (inactive)	inactive	0.677% (inactive)	15	14	inactive		inactive	-12.1% (inactive)	inactive	inactive	inactive
CCNc1ncc2nc(-c3ccc(OC)cc3)c(=O)n(C[C@H]3CCCO3)c2n1	> 11.4 µM (inactive)	-5.93% (inactive)			> 9.22 µM (inactive)	> 46 µM (inactive)		-3.19% (inactive)	8.2	0.991	inactive		inactive			inactive	inactive
